Each structure is given as a SMILES string. About 340 (31%) of roughly 1,100 compounds were called active. Roughly 40% stayed inconclusive and do not appear here. Calls come from the whole dose curve; as a rule, active = well fitted inhibition curve with a large enough effect; inconclusive = small, poorly fitted or top-dose-only effect; inactive = flat fitted curve, though single readings scatter. The list is a sample of the results.
% is set by controls: 0 for no effect and ±100 for the full control effect; potency is the fitted concentration of half-maximal effect.

For the assay, the target named is Phosphatidylinositol 5-phosphate 4-kinase type-2 alpha (Homo sapiens) (UniProt P48426). Briefly: qHTS for Inhibitors of PI5P4K: Confirmation in Primary Assay. Note: nearly all actives have a fitted effect of over 65% in size. The following applies: PI5P4Kalpha enzyme, ADP-Glo luminescence, 60 min; series mostly up to 76.9 µM; activity change, negative = inhibition: at the top concentration. Summed up: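 Human PI5P4Kα activity was measured as ADP generation using ADP-Glo luminescence. Reactions ran 60 minutes at room temperature with 5 microM ATP in buffered conditions at pH 7.4 containing 5% DMSO.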
Sequence of Phosphatidylinositol 5-phosphate 4-kinase type-2 alpha (Homo sapiens) (P48426 whole entry, looked up): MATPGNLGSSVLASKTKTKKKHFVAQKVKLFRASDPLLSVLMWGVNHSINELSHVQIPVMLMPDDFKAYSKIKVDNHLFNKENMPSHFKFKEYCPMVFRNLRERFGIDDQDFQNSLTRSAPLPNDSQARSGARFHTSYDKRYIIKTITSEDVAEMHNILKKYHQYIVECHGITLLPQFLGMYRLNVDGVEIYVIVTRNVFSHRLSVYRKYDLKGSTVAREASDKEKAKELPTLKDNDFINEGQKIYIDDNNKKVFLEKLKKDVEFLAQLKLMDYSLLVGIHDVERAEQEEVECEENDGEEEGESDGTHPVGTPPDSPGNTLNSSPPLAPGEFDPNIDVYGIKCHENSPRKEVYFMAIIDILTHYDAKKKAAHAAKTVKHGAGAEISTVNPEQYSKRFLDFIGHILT
(In qHTS, concentration-response curves come from the screen itself.)
For the compound `CC(C)NC(=O)N1c2ccccc2Sc2ccccc21`, the “activity change, negative = inhibition” value is -2.11% (inactive). Consider `CCCCNC(=O)c1ccc2nc(-c3ccco3)c(-c3ccco3)nc2c1`, for which the Potency is 12.6 µM (active).

For `CC1(C)Cc2cccc(OCC(=O)NCCOc3ccccc3)c2O1`, the “activity change, negative = inhibition” value is -1.33% (inactive). The same measure, in the same setting: the value for `COc1ccc(CCCc2nnc(SCc3nc4ccccc4c(=O)[nH]3)n2C)cc1` was -2.05% (inactive).

With `CCN(CC)CCCCCC(=O)Nc1ccccc1C(=O)Nc1ccccc1`, the “activity change, negative = inhibition” value was 0.323% (inactive).

On to `CCN1CCN(C(=O)Cn2nc(-c3ccc(Cl)cc3)ccc2=O)CC1`, for which the “activity change, negative = inhibition” value was 7.36% (inactive).

As for `CCCCCCNC(=O)c1cc(-c2ccco2)nc2ccccc12`, the Potency was 7.08 µM (active).

`CC(C)C(=O)Nc1ccccc1N1CCN(S(C)(=O)=O)CC1`: the “activity change, negative = inhibition” value was -0.34% (inactive). In the case of `N=c1oc2ccc3ccccc3c2cc1C(N)=S`, the “activity change, negative = inhibition” value is -20.2% (inactive). In the case of `CCCn1c(SCC(=O)N2c3ccccc3Sc3ccccc32)nc2c1c(=O)n(C)c(=O)n2C`, the “activity change, negative = inhibition” value was -3.15% (inactive). On the same count and under the same terms, next, `Cc1ccc(C)c(NC(=O)c2ccc3c(c2)N(Cc2ccc(F)cc2)C(=O)CS3=O)c1` (stereo not given): -0.517% (inactive); `O=S(=O)(c1ccccc1)c1nc(-c2ccco2)oc1N1CCCCCC1`: -3.6% (inactive).

As for `NC(=S)c1cc2ccc(O)cc2oc1=O`, the Potency is 14.1 µM (active). Still for that read-out and setting: the value for `Cc1cccc(NC(=O)CNC(=O)c2cccc(-n3cccc3)c2)c1C` was 6.31 µM (active).

As for `O=C(CSc1nncn1-c1ccccc1)Nc1ccc(N2CCOCC2)cc1`, the “activity change, negative = inhibition” value is -6.25% (inactive). With `O=C(OCc1nnc(-c2ccccc2)o1)c1ccc2ccccc2n1`, the “activity change, negative = inhibition” value is -26.2% (inactive).

For the compound `Cc1ccccc1CNC(=O)c1ccc2nc([C@@H]3O[C@H](CO)[C@H](O)[C@H](O)[C@H]3O)[nH]c2c1`, the “activity change, negative = inhibition” value was 1.11% (inactive). As for `COc1ccc(N(C(=O)C2CSC(=O)C2)C(C(=O)NC(C)(C)C)c2ccncc2)cc1` (stereo not given), the “activity change, negative = inhibition” value is 4.14% (inactive). Regarding `Cc1oc(-c2ccc(Cl)cc2)cc1C(=O)N1CCC1(C)C(=O)O` (stereo not given), the “activity change, negative = inhibition” value was -17.1% (inactive). `CCN(CC)C(=O)COC(=O)c1cc(-c2ccco2)nc2ccccc12`: the Potency was 12.6 µM (active). Consider `Cn1c(=O)c2c(-c3ccccc3)n(-c3cccc(O)c3)cc2n(C)c1=O`, for which the “activity change, negative = inhibition” value was -7.76% (inactive). As to `CC1CCCCC1NC(=O)COC(=O)c1c2c(nc3ccccc13)/C(=C\c1ccco1)CC2` (stereo not given), the Potency was 1.26 µM (active). For the compound `COc1ccc(C(C(=O)NC2CCCC2)N(C(=O)c2snc(C(N)=O)c2N)c2cccc(O)c2)cc1` (stereo not given), the “activity change, negative = inhibition” value is -27.8% (inactive).

On to `Cc1ccc2cc(CCl)c(Cl)nc2c1`, for which the “activity change, negative = inhibition” value was -0.529% (inactive). Turning to `COc1ccccc1CNc1nc(Nc2cccc(-c3cnco3)c2)c2sccc2n1`, the “activity change, negative = inhibition” value was -16.8% (inactive). `O=C(O)c1cc2c(N3CCC(Cc4ccccc4)CC3)ncnc2s1`: the Potency was 3.98 µM (active). On the same count and under the same terms, the value for `CNC(=O)COC(=O)c1cc(-c2ccco2)nc2ccccc12` was 12.6 µM (active); that for `CC(=O)c1ccc(NC(=O)CC2Nc3cccc4cccc(c34)NC2=O)cc1` (stereo not given) was 3.98 µM (active); that for `N#Cc1cc(-c2ccccc2)nn1-c1ccccc1` was 10 µM (active). For `Cc1ccc(Nc2nc(C)c3c(n2)CC(C)CC3=O)c(C)c1` (stereo not given), the “activity change, negative = inhibition” value is -0.0066% (inactive). Still for that read-out and setting: next, `CC(C)c1ccc(CNc2nc(NCC3CC3)nc3ccsc23)cc1`: -27.8% (inactive); `COCc1ccc2oc(C(=O)O)cc2c1`: -11.2% (inactive); `Cc1ccc2c(c1)N(CC(=O)N1CCCCCC1)C(=O)C(C)O2` (stereo not given): -5.68% (inactive).

`CCOc1ccc(CC(=O)Nc2sc(Cc3ccccc3)c(C)c2C(N)=O)cc1OCC`: the “activity change, negative = inhibition” value was -12.1% (inactive). In the case of `CCc1cc(=O)oc2cc(C)c(CN3CCCCC3)c(O)c12`, the “activity change, negative = inhibition” value is -23.8% (inactive). Turning to `CCOc1ccc(S(=O)(=O)N2CCN(c3ccc(C)cc3C)CC2)cc1`, the “activity change, negative = inhibition” value is 11.9% (inactive). As to `CC(C)(NC(=O)c1ccccc1)c1nc2ccccc2s1`, the “activity change, negative = inhibition” value is -17.8% (inactive). Still for that read-out and setting: the value for `COc1cc2nc(COc3ccccc3[N+](=O)[O-])oc(=O)c2cc1OC` was -3.94% (inactive). With `N#Cc1c(SCC(=O)Nc2nc3ccccc3s2)sc2c(O)cc(=O)[nH]c12`, the Potency is 6.31 µM (active).

In the case of `Cc1cc(NC(=O)CSc2cn(CCNC(=O)c3ccccc3)c3ccccc23)no1`, the Potency was 14.1 µM (active). As to `CC(C)(C)NC(=O)Nc1ccc(Cn2cc(C(F)(F)F)ccc2=O)cc1`, the “activity change, negative = inhibition” value was 5.44% (inactive). Still for that read-out and setting: the value for `O=C(Oc1ccc(N(Cc2cccs2)C2=NS(=O)(=O)c3ccccc32)cc1)c1ccccc1Cl` was -6.53% (inactive).

Take `COCCNC(=O)Nc1ccc2nc(-c3ccco3)c(-c3ccco3)nc2c1`: the Potency was 6.31 µM (active). Turning to `O=C(Nc1ccc(O)c2c(=O)cc(-c3ccccc3Cl)oc12)c1ccc(Cl)c(Cl)c1`, the “activity change, negative = inhibition” value is -1.44% (inactive).

As for `CCCn1c(N)c(N(CCOC)C(=O)c2cc(-c3ccco3)nc3ccccc23)c(=O)[nH]c1=O`, the “activity change, negative = inhibition” value was -19% (inactive). On the same count and under the same terms, next, `COc1ccccc1CNc1nc(NCc2cccc(OC)c2OC)c2sccc2n1`: -9.72% (inactive); `O=C(Nc1nnc(SCc2ccc(Cl)cc2)s1)c1ccco1`: -1.98% (inactive); `COCCn1c(SCC(=O)Nc2cccc(S(N)(=O)=O)c2)nc2cc(Cl)ccc2c1=O`: 0.951% (inactive).

`O=C(Cc1ccc(Cl)cc1Cl)Nc1cccc(S(=O)(=O)Nc2ccccc2F)c1`: the Potency is 3.98 µM (active). As for `CN(CC(=O)Nc1ccc(F)cc1)C(=O)c1cc(-c2ccco2)nc2ccccc12`, the Potency was 14.1 µM (active).
